About 7,900 targets were measured; listed, in parts, are those with a hit and a random draw of the rest. About 0.6% of all pairs of compound and target were hits.
Columns and labels:
Experiment in all cases: log2 fold change, soluble protein after heating vs DMSO (PISA); higher = thermal stabilisation; K562 cells, 10 uM, 30 min; active = over 0.2 and 3.5 SD of the protein, either way, in both replicates (recomputed)
[1] = compound: CC1=C(C=C(C=C1)NC(=O)C2=CC(=CC=C2)C(C)(C)C#N)NC3=CC4=C(C=C3)N=CN(C4=O)C
Summary of the method: (§1)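 K562 cells (2×10^6 cells/mL) were treated with 10 μM compound for 30 min, and aliquots were heated for 3 min over 48°C-58°C. Pooled aliquots were extracted in PBS with 0.5% NP-40 at 4°C, and the supernatant after 21,000xg for 90 min was measured by TMTpro 16plex LC-MS/MS with channel sums equalised. Reported thermal stability, relative to control samples and from duplicates, is a log2 fold change.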

[2] = compound: CC1=C(C=C(C=C1)NC(=O)C2=CC(=CC=C2)N(C)C)NC(=O)C3=CC=C(C=C3)O
Summary of the method: as §1

[3] = compound: CC1=CC=C(C=C1)SC2=C3C=C(SC3=CN=C2)C(=O)N
Summary of the method: as §1

[4] = compound: CC1=NC(=CC=C1)C2=C(N=C(N2)C(C)(C)C)C3=CC4=NC=CN=C4C=C3
Summary of the method: as §1

Nexturastat A = compound: CCCCN(Cc1ccc(C(=O)NO)cc1)C(=O)Nc1ccccc1 [Nexturastat A]
Summary of the method: as §1

vemurafenib = compound: CCCS(=O)(=O)Nc1ccc(F)c(C(=O)c2c[nH]c3ncc(-c4ccc(Cl)cc4)cc23)c1F [vemurafenib]
Summary of the method: as §1

[5] = compound: CCCS(=O)(=O)Nc1ccc(F)c(C(=O)c2c[nH]c3ncc(Cl)cc23)c1F
Summary of the method: as §1

[6] = compound: CCCc1cc(C)[nH]c(=O)c1CNC(=O)c1cc(-c2ccnc(N3CCN(C)CC3)c2)cc2c1cnn2C(C)C
Summary of the method: as §1

givinostat = compound: CCN(CC)Cc1ccc2cc(COC(=O)Nc3ccc(C(=O)NO)cc3)ccc2c1 [givinostat]
Summary of the method: as §1

barasertib = compound: CCN(CCCOc1ccc2c(Nc3cc(CC(=O)Nc4cccc(F)c4)[nH]n3)ncnc2c1)CCOP(=O)(O)O [barasertib]
Summary of the method: as §1

Measured: log2 fold change

BCLAF1 (UniProt Q9NYF8)
inactive: [1] 0.012 | [2] -0.102 | [3] 0.004 | [4] 0.128 | Nexturastat A 0.098 | vemurafenib 0.225 | [5] 0.097 | [6] 0.009 | givinostat 0.137 | barasertib -0.071

BID isoform 2 (UniProt P55957)
inactive: [1] -0.054 | [2] -0.02 | [3] 0.029 | [4] 0.012 | Nexturastat A -0.056 | vemurafenib 0.117 | [5] 0.001 | [6] 0.016 | givinostat -0.001 | barasertib -0.01

AKT2 (UniProt P31751)
inactive: [1] 0.018 | [2] 0.033 | [3] 0.006 | [4] 0.019 | Nexturastat A 0.069 | vemurafenib -0.007 | [5] 0.015 | [6] -0.017 | givinostat 0.069 | barasertib 0.079

ATAD1 (UniProt Q8NBU5)
inactive: [1] 0.019 | [2] -0.034 | [3] 0.012 | [4] -0.012 | Nexturastat A -0.305 | vemurafenib 0.076 | [5] 0.022 | [6] 0.045 | givinostat 0.046 | barasertib 0.055

BRD3 (UniProt Q15059)
active: givinostat -0.842
inactive: [1] 0.261 | [2] 0.008 | [3] 0.035 | [4] -0.003 | vemurafenib 0.198 | [5] -0.048 | [6] -0.017 | barasertib -0.339

AP2A1 (UniProt O95782)
Chain of UniProt O95782 (O95782 whole entry, looked up): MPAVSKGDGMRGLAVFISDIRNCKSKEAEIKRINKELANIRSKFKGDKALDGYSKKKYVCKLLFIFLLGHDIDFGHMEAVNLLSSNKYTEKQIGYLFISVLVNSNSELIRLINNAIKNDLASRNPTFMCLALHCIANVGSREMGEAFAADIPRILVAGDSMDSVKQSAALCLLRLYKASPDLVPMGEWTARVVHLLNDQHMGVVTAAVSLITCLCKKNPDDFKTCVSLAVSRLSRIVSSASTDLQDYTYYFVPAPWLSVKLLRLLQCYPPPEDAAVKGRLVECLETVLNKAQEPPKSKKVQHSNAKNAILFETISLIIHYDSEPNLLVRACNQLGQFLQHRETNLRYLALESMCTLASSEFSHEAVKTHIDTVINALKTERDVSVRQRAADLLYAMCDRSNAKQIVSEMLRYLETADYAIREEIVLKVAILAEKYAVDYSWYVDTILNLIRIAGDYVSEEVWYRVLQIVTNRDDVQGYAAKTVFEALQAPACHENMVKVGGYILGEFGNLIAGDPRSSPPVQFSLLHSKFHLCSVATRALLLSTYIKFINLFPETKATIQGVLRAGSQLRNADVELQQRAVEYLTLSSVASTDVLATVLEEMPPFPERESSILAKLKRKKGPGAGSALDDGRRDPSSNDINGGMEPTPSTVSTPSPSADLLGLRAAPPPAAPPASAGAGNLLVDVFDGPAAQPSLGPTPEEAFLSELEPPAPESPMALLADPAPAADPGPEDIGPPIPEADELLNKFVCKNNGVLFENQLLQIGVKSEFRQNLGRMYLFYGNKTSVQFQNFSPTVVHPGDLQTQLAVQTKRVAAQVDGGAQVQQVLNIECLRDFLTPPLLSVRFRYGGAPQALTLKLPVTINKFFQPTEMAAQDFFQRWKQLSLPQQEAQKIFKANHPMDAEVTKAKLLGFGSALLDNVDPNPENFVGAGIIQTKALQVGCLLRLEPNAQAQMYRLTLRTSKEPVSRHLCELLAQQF
inactive: [1] 0.024 | [2] -0.016 | [3] 0.004 | [4] 0.084 | Nexturastat A 0.048 | vemurafenib 0.009 | [5] 0.03 | [6] -0.003 | givinostat 0.008 | barasertib -0.028

ACTBL2 (UniProt Q562R1)
inactive: [1] 0.238 | [2] 0.243 | [3] -0.385 | Nexturastat A -0.049 | vemurafenib 0.139 | [5] -0.41 | [6] 0.073 | givinostat -0.342 | barasertib 0.161

BRD4 (UniProt O60885)
active: Nexturastat A -0.451
inactive: [1] 0.245 | [2] -0.272 | [3] 0.071 | vemurafenib 0.046 | [5] -0.003 | [6] 0.017 | givinostat -0.252 | barasertib 0.021

APOH (UniProt P02749)
inactive: [1] -0.346 | [2] 0.265 | [3] 0.055 | [4] 0.192 | vemurafenib 0.225 | [5] -0.063 | [6] -0.611 | givinostat 0.046 | barasertib -0.203

ABCA3 (UniProt Q99758)
Chain of UniProt Q99758 (Q99758 whole entry, looked up): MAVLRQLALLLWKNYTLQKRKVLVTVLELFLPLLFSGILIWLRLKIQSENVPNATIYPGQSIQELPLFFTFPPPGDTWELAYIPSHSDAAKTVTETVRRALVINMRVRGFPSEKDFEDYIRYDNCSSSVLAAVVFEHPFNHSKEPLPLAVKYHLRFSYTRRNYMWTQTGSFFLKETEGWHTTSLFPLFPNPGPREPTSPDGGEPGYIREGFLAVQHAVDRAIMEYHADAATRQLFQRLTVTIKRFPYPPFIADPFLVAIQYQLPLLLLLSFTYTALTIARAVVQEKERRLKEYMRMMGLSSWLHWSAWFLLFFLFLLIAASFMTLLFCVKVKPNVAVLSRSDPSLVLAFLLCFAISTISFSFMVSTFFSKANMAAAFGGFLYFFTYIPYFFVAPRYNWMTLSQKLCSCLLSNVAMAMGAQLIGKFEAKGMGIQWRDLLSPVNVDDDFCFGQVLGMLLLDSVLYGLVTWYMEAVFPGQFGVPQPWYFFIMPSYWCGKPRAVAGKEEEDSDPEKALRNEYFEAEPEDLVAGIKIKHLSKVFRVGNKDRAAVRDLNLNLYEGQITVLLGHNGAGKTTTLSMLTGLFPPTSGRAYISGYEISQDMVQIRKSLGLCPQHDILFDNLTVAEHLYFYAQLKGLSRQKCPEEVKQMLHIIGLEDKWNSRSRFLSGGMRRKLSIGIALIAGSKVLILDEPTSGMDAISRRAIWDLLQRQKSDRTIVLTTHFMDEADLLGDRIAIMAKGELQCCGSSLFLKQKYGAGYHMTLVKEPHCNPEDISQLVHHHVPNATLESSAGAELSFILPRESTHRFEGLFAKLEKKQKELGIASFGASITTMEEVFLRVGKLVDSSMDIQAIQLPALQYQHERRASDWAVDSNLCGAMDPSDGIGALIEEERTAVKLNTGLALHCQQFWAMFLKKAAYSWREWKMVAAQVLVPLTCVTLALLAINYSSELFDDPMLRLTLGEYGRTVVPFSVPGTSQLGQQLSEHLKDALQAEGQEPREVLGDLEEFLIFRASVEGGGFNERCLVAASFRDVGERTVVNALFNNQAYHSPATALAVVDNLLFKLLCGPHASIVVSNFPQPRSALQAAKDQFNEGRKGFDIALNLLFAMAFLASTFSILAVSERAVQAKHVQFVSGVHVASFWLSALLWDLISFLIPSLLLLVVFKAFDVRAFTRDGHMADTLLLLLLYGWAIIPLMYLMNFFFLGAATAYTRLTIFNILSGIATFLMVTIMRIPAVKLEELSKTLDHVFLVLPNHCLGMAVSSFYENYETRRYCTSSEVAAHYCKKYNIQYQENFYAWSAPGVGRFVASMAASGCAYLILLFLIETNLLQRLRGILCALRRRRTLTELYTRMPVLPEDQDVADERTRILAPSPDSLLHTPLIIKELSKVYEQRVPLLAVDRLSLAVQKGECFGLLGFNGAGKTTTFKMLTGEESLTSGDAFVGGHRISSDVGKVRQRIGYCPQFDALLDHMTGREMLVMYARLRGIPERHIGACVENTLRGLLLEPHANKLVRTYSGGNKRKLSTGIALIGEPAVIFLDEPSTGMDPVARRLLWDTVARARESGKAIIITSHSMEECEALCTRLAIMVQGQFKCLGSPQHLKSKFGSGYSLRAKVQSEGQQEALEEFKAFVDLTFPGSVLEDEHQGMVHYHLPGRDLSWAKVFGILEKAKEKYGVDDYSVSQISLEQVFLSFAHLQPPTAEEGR
inactive: [1] -0.029 | [2] 0.011 | [3] -0.008 | [4] -0.035 | Nexturastat A -0.142 | vemurafenib -0.161 | [5] -0.112 | givinostat 0.059 | barasertib 0.196

AP2S1 (UniProt P53680)
inactive: [1] 0.009 | [2] -0.028 | [3] -0.036 | [4] 0.037 | Nexturastat A -0.038 | vemurafenib 0.002 | [5] 0.03 | [6] 0.007 | givinostat -0.015 | barasertib -0.034

BRK1 isoform 2 (UniProt Q8WUW1)
Chain of UniProt Q8WUW1 (Q8WUW1 whole entry, looked up): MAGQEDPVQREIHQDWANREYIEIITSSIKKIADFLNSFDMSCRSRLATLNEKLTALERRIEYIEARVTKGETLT
inactive: [1] -0.055 | [2] -0.076 | [3] 0.103 | [4] 0.069 | Nexturastat A -0.02 | vemurafenib 0.044 | [5] -0.004 | [6] 0.002 | givinostat 0.022 | barasertib 0.032

BTAF1 (UniProt O14981)
inactive: [1] -0.033 | [2] 0.07 | [3] -0.035 | [4] 0.011 | Nexturastat A -0.064 | vemurafenib -0.003 | [5] 0.041 | [6] -0.018 | givinostat 0.009 | barasertib 0.038

ASS1 (UniProt P00966)
inactive: [1] -0.073 | [2] -0.015 | [3] -0.06 | Nexturastat A 0.023 | vemurafenib -0.042 | [5] 0.003 | [6] 0.004 | givinostat 0.031 | barasertib -0.063

ARHGAP4 isoform 2 (UniProt P98171)
Chain of UniProt P98171 (P98171 whole entry, looked up): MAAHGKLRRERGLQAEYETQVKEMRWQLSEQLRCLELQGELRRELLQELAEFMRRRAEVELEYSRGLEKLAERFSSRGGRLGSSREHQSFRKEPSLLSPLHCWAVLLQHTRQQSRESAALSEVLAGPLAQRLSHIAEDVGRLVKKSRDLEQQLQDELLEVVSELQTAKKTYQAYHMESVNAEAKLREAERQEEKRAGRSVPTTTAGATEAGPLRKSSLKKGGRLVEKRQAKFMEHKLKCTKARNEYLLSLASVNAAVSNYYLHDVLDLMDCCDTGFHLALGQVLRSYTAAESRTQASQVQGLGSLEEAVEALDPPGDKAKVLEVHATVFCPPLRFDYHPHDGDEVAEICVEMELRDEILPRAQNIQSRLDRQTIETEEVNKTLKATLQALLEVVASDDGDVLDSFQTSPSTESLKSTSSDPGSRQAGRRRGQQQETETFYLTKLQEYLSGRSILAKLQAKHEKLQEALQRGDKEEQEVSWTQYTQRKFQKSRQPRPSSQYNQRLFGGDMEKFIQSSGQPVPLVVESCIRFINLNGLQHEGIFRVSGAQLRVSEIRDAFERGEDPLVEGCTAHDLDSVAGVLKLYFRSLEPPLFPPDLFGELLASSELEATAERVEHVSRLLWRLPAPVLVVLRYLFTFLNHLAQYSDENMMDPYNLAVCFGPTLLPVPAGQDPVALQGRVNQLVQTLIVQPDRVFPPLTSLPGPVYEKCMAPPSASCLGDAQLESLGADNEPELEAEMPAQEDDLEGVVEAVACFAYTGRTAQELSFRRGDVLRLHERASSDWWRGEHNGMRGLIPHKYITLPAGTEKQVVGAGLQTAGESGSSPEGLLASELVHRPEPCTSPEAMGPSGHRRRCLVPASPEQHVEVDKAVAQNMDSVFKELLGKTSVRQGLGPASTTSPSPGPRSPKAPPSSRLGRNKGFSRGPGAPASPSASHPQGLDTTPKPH
inactive: [1] -0.14 | [2] 0.039 | [3] -0.08 | vemurafenib 0.047 | [5] -0.049 | [6] -0.194 | givinostat 0.034 | barasertib -0.466

ABCB6 (UniProt Q9NP58)
inactive: [1] 0.085 | [2] -0.084 | [3] 0.019 | [4] 0.019 | Nexturastat A 0.001 | vemurafenib 0.073 | [5] -0.022 | [6] -0.041 | givinostat -0.002 | barasertib 0.008

ALDH9A1 (UniProt P49189)
inactive: [1] 0.004 | [2] 0.004 | [3] -0.015 | Nexturastat A -0.125 | vemurafenib 0.026 | [5] 0.005 | [6] 0.18 | givinostat 0.058 | barasertib 0.05

ALDH2 isoform 2 (UniProt P05091)
inactive: [1] 0.075 | [2] -0.049 | [3] -0.106 | Nexturastat A -0.103 | vemurafenib -0.023 | [5] -0.141 | barasertib 0.099

ATP6V0A2 (UniProt Q9Y487)
inactive: [1] 0.021 | [2] 0.016 | [3] 0.006 | [4] -0.013 | Nexturastat A 0.024 | vemurafenib 0.026 | [5] 0.014 | [6] 0.014 | givinostat 0.02 | barasertib 0.008

BTBD6 (UniProt Q96KE9)
inactive: [1] -0.061 | [2] -0.108 | [3] 0.003 | Nexturastat A 0.531 | vemurafenib 0.002 | [5] 0.007 | [6] -0.017 | givinostat 0.358 | barasertib -0.017

ACSL3 (UniProt O95573)
inactive: [1] 0.005 | [2] -0.051 | [3] 0.1 | [4] 0.029 | Nexturastat A 0.008 | vemurafenib 0 | [5] 0.038 | [6] -0.016 | givinostat 0.032 | barasertib 0.039

BDH2 (UniProt Q9BUT1)
inactive: [1] -0.051 | [2] -0.085 | [3] 0.086 | [4] 0.016 | [5] -0.077 | [6] -0.019 | givinostat -0.033 | barasertib -0.019
active: vemurafenib 0.447

BRD8 isoform 2 (UniProt Q9H0E9)
inactive: [1] -0.013 | [2] -0.333 | [3] -0.044 | [4] -0.023 | Nexturastat A -0.023 | vemurafenib 0.183 | [5] 0.06 | givinostat -0.126 | barasertib -0.039

ARRDC1 (UniProt Q8N5I2)
inactive: [1] -0.061 | [2] 0 | [3] 0.071 | Nexturastat A 0.021 | vemurafenib 0.048 | [5] 0.039 | [6] 0.023 | givinostat 0.136 | barasertib -0.179

ACACB (UniProt O00763)
inactive: [1] -0.037 | [2] 0.01 | [3] 0.006 | [4] -0.065 | Nexturastat A 0.344 | vemurafenib 0.108 | [5] 0.012 | [6] 0.152 | givinostat 0.149 | barasertib 0.06

ADAM15 (UniProt Q13444)
inactive: [1] -0.045 | [2] 0.056 | [3] 0 | [4] -0.14 | Nexturastat A -0.016 | vemurafenib -0.022 | [5] 0.007 | givinostat 0.308 | barasertib -0.043

BOP1 (UniProt Q14137)
inactive: [1] -0.06 | [2] 0.007 | [3] 0.015 | [4] 0.023 | Nexturastat A 0.162 | vemurafenib 0.047 | [5] -0.006 | [6] 0.055 | givinostat 0.09 | barasertib -0.054

AGAP3 isoform 4 (UniProt Q96P47)
Chain of UniProt Q96P47 (Q96P47 whole entry, looked up): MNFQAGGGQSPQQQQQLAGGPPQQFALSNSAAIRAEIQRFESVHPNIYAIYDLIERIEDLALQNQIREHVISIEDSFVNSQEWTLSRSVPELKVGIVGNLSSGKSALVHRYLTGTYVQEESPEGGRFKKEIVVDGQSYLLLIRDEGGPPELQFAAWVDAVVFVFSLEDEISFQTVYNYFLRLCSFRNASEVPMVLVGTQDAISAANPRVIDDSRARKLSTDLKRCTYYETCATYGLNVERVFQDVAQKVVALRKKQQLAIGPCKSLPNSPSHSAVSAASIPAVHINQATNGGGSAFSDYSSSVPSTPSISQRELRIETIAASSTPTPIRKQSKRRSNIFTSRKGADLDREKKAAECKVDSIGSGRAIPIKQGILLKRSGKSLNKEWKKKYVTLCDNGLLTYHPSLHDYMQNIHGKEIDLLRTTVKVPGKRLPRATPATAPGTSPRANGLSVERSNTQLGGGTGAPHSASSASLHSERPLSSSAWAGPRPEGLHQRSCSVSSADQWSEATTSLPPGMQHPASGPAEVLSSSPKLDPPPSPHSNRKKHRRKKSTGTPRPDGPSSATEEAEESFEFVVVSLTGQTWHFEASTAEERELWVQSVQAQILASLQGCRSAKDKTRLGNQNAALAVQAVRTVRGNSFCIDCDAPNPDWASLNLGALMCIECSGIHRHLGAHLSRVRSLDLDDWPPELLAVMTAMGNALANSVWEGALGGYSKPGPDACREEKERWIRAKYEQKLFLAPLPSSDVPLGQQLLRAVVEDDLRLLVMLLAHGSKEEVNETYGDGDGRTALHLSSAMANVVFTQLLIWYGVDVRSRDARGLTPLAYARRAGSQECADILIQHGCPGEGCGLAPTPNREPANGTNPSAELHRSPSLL
inactive: [1] 0.037 | [2] 0.071 | [3] -0.039 | [4] -0.081 | Nexturastat A 0.252 | [5] -0.022 | [6] 0.089 | givinostat 0.113 | barasertib 0.199

BRIP1 (UniProt Q9BX63)
inactive: [1] -0.049 | [2] -0.007 | [3] -0.009 | [4] -0.03 | Nexturastat A 0.23 | vemurafenib 0.184 | [5] 0.045 | givinostat 0.004 | barasertib -0.162

ARFIP1 isoform 2 (UniProt P53367)
Chain of UniProt P53367 (P53367 whole entry, looked up): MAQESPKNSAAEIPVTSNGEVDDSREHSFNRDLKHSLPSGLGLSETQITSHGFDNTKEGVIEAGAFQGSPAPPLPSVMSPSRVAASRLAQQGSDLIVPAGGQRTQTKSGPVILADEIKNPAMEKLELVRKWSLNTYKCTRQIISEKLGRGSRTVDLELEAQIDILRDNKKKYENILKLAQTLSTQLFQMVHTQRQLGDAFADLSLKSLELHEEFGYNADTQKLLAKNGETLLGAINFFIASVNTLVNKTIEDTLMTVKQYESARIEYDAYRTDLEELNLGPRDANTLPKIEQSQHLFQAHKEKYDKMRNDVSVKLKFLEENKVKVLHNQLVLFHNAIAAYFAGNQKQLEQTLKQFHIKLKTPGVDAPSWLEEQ
inactive: [1] -0.106 | [3] 0.051 | [4] 0.031 | Nexturastat A -0.025 | [5] 0.097 | [6] 0.121 | givinostat 0.061 | barasertib 0.019

BRAF (UniProt P15056)
inactive: [1] 0.15 | [3] 0.02 | [4] -0.01 | Nexturastat A -0.053 | vemurafenib 0.148 | [5] 0.144 | [6] -0.049 | givinostat -0.031 | barasertib 0.022

ATXN7L3 isoform 2 (UniProt Q14CW9)
inactive: [1] 0.013 | [2] -0.017 | [4] -0.09 | [6] 0.137 | givinostat -0.046 | barasertib -0.042
